Laboratory results from PubChem BioAssay.
Activity calls are given as the source filed them.

Assays:
[1] = system: PRMT1 (protein arginine N-methyltransferase 1); experiment: PRMT1 binders on small-molecule microarrays, primary screen, biochemical, small-molecule microarray, 635 nm fluorescence (AID 1088); details: small-molecule microarray binding, higher = more signal;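 further: binding of Prmt1 protein to compounds spotted on small-molecule microarray slides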
[2] = yeast growth modulation, basal conditions, primary screen, YJM789 clinical isolate, OD600, 24 h (AID 1089);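 further: growth of clinical yeast isolate S. cerevisiae YJM 789 seeded 1000 cells per well; test concentration not given here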; details: S. cerevisiae YJM789 growth, higher = more signal, called active from +8 up or from −8 down
[3] = fission yeast growth modulation, primary screen, strain 972, OD600, 24 h, no modulator (AID 1090);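 further: basal condition with compound alone and no growth modifier present; test concentration not given here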; details: S. pombe 972 growth, higher = more signal, called active from +8 up or from −8 down
[4] = S. cerevisiae growth modulation with rapamycin, primary screen, strain BY4716, OD600, 96 h (AID 1091); details: higher = more signal, called active from +8 up or from −8 down; further: test concentration not given here
[5] = molecular target: Torsin-1A-interacting protein 2 (Homo sapiens) (UniProt Q8NFQ8); experiment: LULL1 binders on small-molecule microarray, primary screen, cell lysate, human LULL1 lysate, 635/667 nm fluorescence (AID 1092); details: hLULL1 lysate binding, 635 nm fluorescence, higher = more signal;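 further: probe is lysate of COS7 cells overexpressing human LULL1; score merges per-feature 667 nm fluorescence with signal-to-noise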
[6] = E. coli growth modulation, two-sided OD650, primary screen, E. coli filamentation project, strain DRC41, 24 h (AID 1093); details: OD650, 24 h, higher = more signal, called active from +8 up or from −8 down;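 further: MC1000 strain lacking acrAB efflux and sulA so SOS filamentation is blocked; test concentration not given here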
[7] = small-molecule microarray binders of probe aLefty2, primary screen, biochemical, biotinylated probe, 635/667 nm fluorescence (AID 1094); details: higher = more signal;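 further: score merges spot fluorescence near 667 nm with spot signal-to-noise ratio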
[8] = system: Noggin (protein binding on small-molecule microarray); experiment: Noggin binders on small-molecule microarray, primary screen, biochemical, 635/667 nm fluorescence (AID 1095); details: 635 nm fluorescence, higher = more signal;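 further: score merges 667 nm feature fluorescence with signal to noise over triplicate slides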
[9] = molecular target: Neurogenic locus notch homolog protein 3 (Homo sapiens) (UniProt Q9UM47); experiment: NOTCH3 binders on small-molecule microarray, primary screen, biochemical, 635/667 nm fluorescence (AID 1096); details: NOTCH3 binding, 635 nm fluorescence, higher = more signal
[10] = small-molecule microarray binders of probe aEGFR, primary screen, biochemical, biotinylated probe, 635/667 nm fluorescence (AID 1097); details: higher = more signal;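 further: probe is a biotinylated anti-EGFR antibody binding compounds printed on slides; score combines fluorescence near 667 nm and signal to noise of each spot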
[11] = system: Plasmodium falciparum Sir2 (PF13_0152, Sir2A); experiment: pfSir2 binders on small-molecule microarrays, primary screen, biochemical, small-molecule microarray, 635 nm fluorescence (AID 1098); details: small-molecule microarray binding, fluorescence 635 nm; higher = more signal;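 further: score merges spot fluorescence intensity with its signal-to-noise ratio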
[12] = small-molecule microarray binders of probe aDKK1, primary screen, biochemical, biotinylated probe, 635/667 nm fluorescence (AID 1099); details: higher = more signal;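 further: score merges 667nm spot fluorescence with signal to noise across triplicate slides; reference of the scale not given here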
[13] = small-molecule microarray binders of probe aCHRDL2, primary screen, biochemical, biotinylated probe, 635/667 nm fluorescence (AID 1100); details: higher = more signal
[14] = splicing luciferase reporter signal modulators, primary screen, spliceosome inhibition project, cell-based, HEK293, splice +/- reporter (AID 1101); details: luminescence, 24 h, higher = more signal, called active from +8 up or from −8 down;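 further: HEK293 cells carrying a splicing-competent luciferase reporter gene; test concentration not given here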
[15] = molecular target: Fibroblast growth factor 10 (Homo sapiens) (UniProt O15520); experiment: FGF10 binders on small-molecule microarrays, primary screen, biochemical, small-molecule microarray, 635 nm fluorescence (AID 1102); details: FGF10 binding, fluorescence 635 nm, higher = more signal
[16] = system: glycogen synthase kinase-3 (GSK3A per assay name; protocol says GSK3B); experiment: GSK3 binders on small-molecule microarrays, primary screen, biochemical, small-molecule microarray, 635 nm fluorescence, GSK3A (AID 1103); details: small-molecule microarray binding, fluorescence 635 nm; higher = more signal; further: the record names both GSK3A and GSK3B
[17] = molecular target: Epidermal growth factor receptor (Homo sapiens) (UniProt P00533); experiment: EGFR binders on small-molecule microarrays, primary screen, biochemical, small-molecule microarray, 635 nm fluorescence (AID 1104); details: EGFR binding, higher = more signal;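 further: score merges 667 nm emission intensity with spot signal to noise over triplicate slides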
[18] = molecular target: Follistatin-related protein 3 (Homo sapiens) (UniProt O95633); experiment: FSTL3 binders on small-molecule microarrays, primary screen, biochemical, small-molecule microarray, 635 nm fluorescence (AID 1105); details: FSTL3 binding, higher = more signal;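 further: score merges emission near 667 nm and signal to noise per printed spot across three slides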
[19] = molecular target: Dickkopf-related protein 1 (Homo sapiens) (UniProt O94907); experiment: DKK1 binders on small-molecule microarrays, primary screen, biochemical, small-molecule microarray, 635 nm fluorescence scan (AID 1106); details: DKK1 binding, higher = more signal;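 further: score merges emission near 667 nm with signal to noise over three replicate slides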
[20] = system: Inhibin beta A chain (activin A); experiment: INHBA (activin A) binders on microarrays, primary screen, biochemical, small-molecule microarray, 635 nm fluorescence scan (AID 1107); details: small-molecule microarray binding, higher = more signal;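 further: mouse activin A protein probed at 4.33 µg/mL on printed slides; score merges bound-protein fluorescence near 667 nm with spot signal-to-noise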

Sequence of Torsin-1A-interacting protein 2 (Homo sapiens) (Q8NFQ8 whole entry, looked up): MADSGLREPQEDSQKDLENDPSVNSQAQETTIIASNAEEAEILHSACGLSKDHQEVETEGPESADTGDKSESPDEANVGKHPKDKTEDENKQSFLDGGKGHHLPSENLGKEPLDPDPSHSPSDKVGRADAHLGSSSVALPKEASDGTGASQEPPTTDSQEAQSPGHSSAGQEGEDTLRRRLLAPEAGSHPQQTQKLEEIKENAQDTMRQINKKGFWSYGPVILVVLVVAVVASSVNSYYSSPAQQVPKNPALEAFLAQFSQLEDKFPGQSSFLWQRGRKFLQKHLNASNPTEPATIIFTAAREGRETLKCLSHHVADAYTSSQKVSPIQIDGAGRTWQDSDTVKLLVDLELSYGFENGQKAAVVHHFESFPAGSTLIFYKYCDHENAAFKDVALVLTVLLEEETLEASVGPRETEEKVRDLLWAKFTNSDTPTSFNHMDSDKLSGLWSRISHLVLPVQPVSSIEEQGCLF
Sequence of Fibroblast growth factor 10 (Homo sapiens) (O15520 whole entry, looked up): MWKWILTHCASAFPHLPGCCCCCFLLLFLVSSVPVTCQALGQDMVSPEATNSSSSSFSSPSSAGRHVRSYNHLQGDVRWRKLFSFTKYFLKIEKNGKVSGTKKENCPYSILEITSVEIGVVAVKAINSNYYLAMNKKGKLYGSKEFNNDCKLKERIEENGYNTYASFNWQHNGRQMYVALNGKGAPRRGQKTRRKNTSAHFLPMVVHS
Sequence of Follistatin-related protein 3 (Homo sapiens) (O95633 whole entry, looked up): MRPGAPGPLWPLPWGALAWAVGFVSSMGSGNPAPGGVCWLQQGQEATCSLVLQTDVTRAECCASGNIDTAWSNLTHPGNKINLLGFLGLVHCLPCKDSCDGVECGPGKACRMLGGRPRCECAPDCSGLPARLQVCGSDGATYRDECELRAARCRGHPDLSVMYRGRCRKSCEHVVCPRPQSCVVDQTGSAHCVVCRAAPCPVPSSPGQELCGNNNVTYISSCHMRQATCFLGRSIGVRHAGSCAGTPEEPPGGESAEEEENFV
Sequence of Neurogenic locus notch homolog protein 3 (Homo sapiens) (Q9UM47 whole entry, looked up): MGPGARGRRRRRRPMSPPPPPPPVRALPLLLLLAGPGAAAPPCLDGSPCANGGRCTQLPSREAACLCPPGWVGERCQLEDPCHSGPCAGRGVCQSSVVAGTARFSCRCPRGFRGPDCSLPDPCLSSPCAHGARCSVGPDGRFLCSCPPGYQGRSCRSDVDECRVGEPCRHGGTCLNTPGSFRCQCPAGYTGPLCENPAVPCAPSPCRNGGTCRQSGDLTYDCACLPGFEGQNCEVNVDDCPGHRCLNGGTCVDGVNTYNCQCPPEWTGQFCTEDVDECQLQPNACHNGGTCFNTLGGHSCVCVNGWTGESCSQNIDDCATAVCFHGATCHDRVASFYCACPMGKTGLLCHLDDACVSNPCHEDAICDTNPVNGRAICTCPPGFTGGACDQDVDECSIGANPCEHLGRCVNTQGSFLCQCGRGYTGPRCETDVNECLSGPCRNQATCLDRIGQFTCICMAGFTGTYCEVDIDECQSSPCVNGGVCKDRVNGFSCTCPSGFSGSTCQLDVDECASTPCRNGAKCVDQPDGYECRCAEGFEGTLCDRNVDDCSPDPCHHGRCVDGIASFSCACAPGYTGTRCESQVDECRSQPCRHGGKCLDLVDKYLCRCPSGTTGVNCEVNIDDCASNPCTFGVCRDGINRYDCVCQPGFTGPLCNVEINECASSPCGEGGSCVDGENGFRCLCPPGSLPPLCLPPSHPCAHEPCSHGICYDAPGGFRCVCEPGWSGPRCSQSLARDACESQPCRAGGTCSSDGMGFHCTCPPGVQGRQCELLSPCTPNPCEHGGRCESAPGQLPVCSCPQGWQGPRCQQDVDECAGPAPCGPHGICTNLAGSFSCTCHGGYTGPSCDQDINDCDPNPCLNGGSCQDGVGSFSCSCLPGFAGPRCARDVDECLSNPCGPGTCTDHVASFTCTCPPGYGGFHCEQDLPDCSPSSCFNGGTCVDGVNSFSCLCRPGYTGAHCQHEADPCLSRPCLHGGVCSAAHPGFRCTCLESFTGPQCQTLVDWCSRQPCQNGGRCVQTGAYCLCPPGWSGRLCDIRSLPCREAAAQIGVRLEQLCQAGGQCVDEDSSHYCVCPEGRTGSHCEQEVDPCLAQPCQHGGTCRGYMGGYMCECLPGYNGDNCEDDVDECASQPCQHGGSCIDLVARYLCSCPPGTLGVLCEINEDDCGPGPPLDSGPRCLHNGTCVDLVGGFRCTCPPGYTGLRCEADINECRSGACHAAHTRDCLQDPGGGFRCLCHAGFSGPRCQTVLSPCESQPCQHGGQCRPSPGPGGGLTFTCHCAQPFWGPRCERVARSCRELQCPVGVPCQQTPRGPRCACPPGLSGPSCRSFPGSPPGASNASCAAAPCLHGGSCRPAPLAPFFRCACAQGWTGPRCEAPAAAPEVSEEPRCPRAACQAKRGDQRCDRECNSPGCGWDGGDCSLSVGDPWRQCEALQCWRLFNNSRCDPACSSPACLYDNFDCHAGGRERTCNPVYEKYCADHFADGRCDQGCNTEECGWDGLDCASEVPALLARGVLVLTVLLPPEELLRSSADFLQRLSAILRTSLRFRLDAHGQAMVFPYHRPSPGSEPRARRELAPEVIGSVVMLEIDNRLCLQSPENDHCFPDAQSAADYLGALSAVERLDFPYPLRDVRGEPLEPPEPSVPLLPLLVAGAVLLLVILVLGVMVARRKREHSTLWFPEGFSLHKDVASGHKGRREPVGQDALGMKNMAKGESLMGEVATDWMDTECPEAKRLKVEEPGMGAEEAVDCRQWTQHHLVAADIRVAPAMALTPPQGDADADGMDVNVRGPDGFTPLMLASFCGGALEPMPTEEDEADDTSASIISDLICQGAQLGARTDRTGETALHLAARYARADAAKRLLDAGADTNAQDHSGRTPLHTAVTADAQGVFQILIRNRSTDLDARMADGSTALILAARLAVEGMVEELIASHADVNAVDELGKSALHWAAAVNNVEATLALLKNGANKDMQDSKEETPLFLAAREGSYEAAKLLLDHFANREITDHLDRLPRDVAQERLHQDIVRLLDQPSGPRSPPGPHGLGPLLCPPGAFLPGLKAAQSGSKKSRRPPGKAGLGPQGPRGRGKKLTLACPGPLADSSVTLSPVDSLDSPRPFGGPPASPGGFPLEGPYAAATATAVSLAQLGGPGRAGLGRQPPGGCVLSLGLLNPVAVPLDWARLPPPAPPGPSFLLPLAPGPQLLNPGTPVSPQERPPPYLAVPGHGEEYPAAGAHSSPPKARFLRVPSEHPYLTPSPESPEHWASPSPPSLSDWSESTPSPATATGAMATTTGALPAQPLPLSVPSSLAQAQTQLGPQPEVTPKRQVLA
Sequence of Epidermal growth factor receptor (Homo sapiens) (P00533 whole entry, looked up): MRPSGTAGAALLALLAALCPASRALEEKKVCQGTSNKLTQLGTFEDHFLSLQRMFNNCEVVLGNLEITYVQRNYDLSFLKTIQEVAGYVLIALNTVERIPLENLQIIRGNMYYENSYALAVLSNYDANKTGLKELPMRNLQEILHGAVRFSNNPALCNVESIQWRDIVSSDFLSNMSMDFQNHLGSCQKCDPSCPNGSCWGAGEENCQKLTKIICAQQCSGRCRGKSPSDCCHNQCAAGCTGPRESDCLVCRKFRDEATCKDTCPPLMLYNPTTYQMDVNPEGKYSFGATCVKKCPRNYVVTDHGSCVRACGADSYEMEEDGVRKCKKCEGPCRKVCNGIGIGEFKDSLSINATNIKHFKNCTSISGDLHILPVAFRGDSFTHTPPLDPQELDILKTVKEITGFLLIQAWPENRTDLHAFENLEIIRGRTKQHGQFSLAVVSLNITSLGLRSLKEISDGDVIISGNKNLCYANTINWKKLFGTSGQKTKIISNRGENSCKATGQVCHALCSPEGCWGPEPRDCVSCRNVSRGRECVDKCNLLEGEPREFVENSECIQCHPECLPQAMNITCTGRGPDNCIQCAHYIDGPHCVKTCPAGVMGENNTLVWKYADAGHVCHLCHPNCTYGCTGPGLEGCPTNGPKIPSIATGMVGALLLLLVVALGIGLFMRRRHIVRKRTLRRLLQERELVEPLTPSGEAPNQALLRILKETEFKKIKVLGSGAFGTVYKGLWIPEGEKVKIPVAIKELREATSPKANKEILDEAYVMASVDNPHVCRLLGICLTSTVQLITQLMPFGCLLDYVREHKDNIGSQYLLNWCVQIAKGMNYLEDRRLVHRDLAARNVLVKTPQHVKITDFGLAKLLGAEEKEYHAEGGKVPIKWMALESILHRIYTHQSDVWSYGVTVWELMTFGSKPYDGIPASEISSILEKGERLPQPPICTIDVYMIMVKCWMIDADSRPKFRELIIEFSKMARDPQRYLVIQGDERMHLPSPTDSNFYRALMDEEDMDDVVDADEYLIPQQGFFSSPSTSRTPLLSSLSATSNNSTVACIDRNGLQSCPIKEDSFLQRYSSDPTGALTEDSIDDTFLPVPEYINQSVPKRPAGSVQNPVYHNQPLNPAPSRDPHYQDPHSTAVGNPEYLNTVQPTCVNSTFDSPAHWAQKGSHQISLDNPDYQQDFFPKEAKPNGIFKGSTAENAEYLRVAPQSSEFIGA
Sequence of Dickkopf-related protein 1 (Homo sapiens) (O94907 whole entry, looked up): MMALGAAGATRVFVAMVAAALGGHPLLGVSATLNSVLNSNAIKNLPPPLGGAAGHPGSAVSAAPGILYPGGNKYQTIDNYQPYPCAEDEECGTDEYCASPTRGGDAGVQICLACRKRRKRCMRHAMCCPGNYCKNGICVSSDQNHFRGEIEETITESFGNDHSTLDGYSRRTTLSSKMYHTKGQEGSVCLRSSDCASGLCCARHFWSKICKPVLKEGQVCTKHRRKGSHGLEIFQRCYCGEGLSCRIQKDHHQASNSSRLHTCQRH

Structure (SMILES)	composite z-score [1]	z-score [2]	z-score [3]	z-score [4]	composite z-score [5]	z-score [6]	composite z-score [7]	composite z-score [8]	composite z-score [9]	composite z-score [10]	composite z-score [11]	composite z-score [12]	composite z-score [13]	z-score [14]	composite z-score [15]	composite z-score [16]	composite z-score [17]	composite z-score [18]	composite z-score [19]	composite z-score [20]
C=CCN1C(=O)[C@@]2(Cc3ccccc3)N=C(c3ccc(OCCCO)cc3)O[C@H]2c2ccccc21	1.36	-0.772 (inactive)	-5.06 (inactive)	1.63 (inactive)	2.77	0.612 (inactive)	0.44	0.293	1.08	0.031	1.59	1.07	1.19	-0.298 (inactive)	0.534	0.876	0.96	0.956	0.613	0.965
COC(=O)c1c(CC[C@@H](CO)NC(=O)N[C@H](Cn2cc(-c3cncn3C)nn2)C(C)C)oc(C(C)=O)c1C(=O)OC	1.09	-0.177 (inactive)	-1.26 (inactive)	-0.164 (inactive)	1.47	2.3 (inactive)	-0.0617	0.209	0.149	0.19	0.844	-0.203	-0.342	-1.93 (inactive)	0.512	0.861	0.363	0.165	0.265	-0.253
CO[C@H]1COC(=O)CC=C[C@@H](C)COC(=O)[C@@H](C)NC(=O)CC=C[C@@H]1C	1.53	-3.75 (inactive)	-2.87 (inactive)	-2.71 (inactive)	-0.55	-0.288 (inactive)	-0.179	1.83	0.473	-0.0243	1.35	-0.954	-1.84	-2.81 (inactive)	0.567	0.967	1.39	1.45	2.01	-0.529
CO[C@H]1COC(=O)[C@H](Cc2ccccc2)NC(=O)CC=C[C@@H](C)[C@H](OC)COC(=O)CC=C[C@@H]1C	-0.141	-0.39 (inactive)	-1.44 (inactive)	-0.617 (inactive)	0.239	0.296 (inactive)	-0.152	0.344	0.717	0.0875	0.143	0.077	-0.473	-0.875 (inactive)	0.323	0.418	0.44	0.532	0.898	-0.405
CO[C@H]1O[C@H](CO)[C@@H](OC(=O)Nc2ccc3c(c2)OCO3)[C@H](OC(=O)Nc2ccccc2)[C@@H]1OC(=O)Nc1ccccc1	1.55	0.738 (inactive)	0.51 (inactive)	4.42 (inactive)	3.33	-1.17 (inactive)	-0.0798	1.02	0.915	-0.144	0.966	0.0085	0.0249	-0.788 (inactive)	1.46	1.16	-0.228	0.479	-0.0463	-0.0204
Cc1ccc(S[C@]2(C(=O)NCCCN(C)C)CC(=O)N(C3CCCCC3)[C@@H]2c2ccc(CO)cc2I)cc1	-0.167	0.782 (inactive)	-8.01 (active)	-0.417 (inactive)	1.81	-0.455 (inactive)	0.213	-0.553	-0.742	-0.257	-0.939	0.956	1.14	-1.31 (inactive)	-0.582	0.219	-1	-0.593	-0.256	1.14
O=C(NCC(F)(F)F)[C@@H]1c2ccccc2C(=O)N(Cc2ccccc2Cl)[C@H]1c1ccc(CO)cc1	-0.809	-0.896 (inactive)	-0.243 (inactive)	0.0061 (inactive)	1.18	0.939 (inactive)	-0.605	-1.5	-1.14	-0.0721	1.68	0.624	-0.363	0.632 (inactive)	-0.85	-1.1	-0.728	-0.643	-0.941	-0.0121
C[C@@H]1NC(=O)CC=C[C@@H](C)[C@@H]2C=C[C@H](O)[C@@H](COC(=O)[C@H](C)NC(=O)CC=C[C@@H](C)[C@@H]3C=C[C@H](O)[C@@H](COC1=O)O3)O2	0.0027	-1.07 (inactive)	-2.24 (inactive)	-0.764 (inactive)	-0.178	0.602 (inactive)	-0.221	0.464	0.108	-0.0262	0.231	-0.555	-0.925	-1.61 (inactive)	0.544	0.217	0.418	0.632	0.849	0.0277
CCCC/C=C/[C@H]([C@@H](O)Cc1ccccc1)N(CC#Cc1ccccc1)Cc1ccccc1Br	-0.439	0.933 (inactive)	-0.972 (inactive)	0.0956 (inactive)	-0.0817	2.92 (inactive)	0.0735	-2.07	-1.4	-0.428	-0.488	0.113	1.26	-0.669 (inactive)	-1.47	-0.749	-1.77	-1.55	-2.53	0.109
C=CCOC(=O)[C@@H]1[C@H]2C(=O)O[C@H](c3ccccc3)[C@H](c3ccccc3)N2[C@H](c2ccc(OCCOC(=O)[C@H]3C[C@H]4C(=O)N[C@@H](CCCCNC(C)=O)C(=O)N4[C@H]3c3ccc(O)cc3)cc2)[C@@]12C(=O)Nc1ccc(I)cc12	1.55	1.38 (inactive)	0.802 (inactive)	4.48 (inactive)	1.39	-0.428 (inactive)	-0.0974	1.66	1.07	0.0333	1.3	-0.173	-0.119	0.711 (inactive)	1.03	1.28	0.603	1.19	0.394	0.565
O=C/C=C/c1ccc(/C=C/c2ccccc2)cc1	-0.742	-2.92 (inactive)	-19.7 (active)	-1.59 (inactive)	-0.917	1.51 (inactive)	0.0262	-0.43	-1.2	-0.225	-0.636	-0.287	0.616	-0.653 (inactive)	-0.77	-0.386	0.193	0.233	-0.278	1.47
COCCOC(=O)N1C(=O)[C@@]2(c3cc(C#CCC(C(=O)OC)C(=O)OC)ccc31)[C@H](C(=O)N1CCN(c3ncccn3)CC1)[C@H]1C(=O)O[C@H](c3ccccc3)[C@H](c3ccccc3)N1[C@@H]2c1ccc(O)cc1	1.54	-0.256 (inactive)	-1.38 (inactive)	0.921 (inactive)	2.23	3.19 (inactive)	-0.0288	0.414	1.17	-0.0675	1.25	0.2	0.733	-1.15 (inactive)	0.589	0.845	0.279	0.698	0.0392	0.283
C=CCc1cccc([C@H]2N[C@H](C(=O)O)CC[C@@H]2C)c1	0.453	0.468 (inactive)	0.0843 (inactive)	2.04 (inactive)	-0.0584	0.271 (inactive)	-0.203	1.17	0.245	-0.0828	0.289	-0.6	-0.832	-0.704 (inactive)	0.219	0.706	0.793	0.778	1.22	1.12
NC(=O)NCC#Cc1ccc2c(c1)[C@]1(C(=O)N2)[C@H](C(N)=O)[C@H]2C(=O)O[C@H](c3ccccc3)[C@H](c3ccccc3)N2[C@@H]1c1ccccc1OCCO	1.22	0.592 (inactive)	0.742 (inactive)	0.804 (inactive)	1.04	-0.829 (inactive)	0.129	0.546	1.11	-0.151	0.628	0.371	0.482	-0.328 (inactive)	1.06	0.343	0.269	1.02	0.576	1.02
Cc1ccc(S[C@]2(C(=O)NC3CC3)CC(=O)N(Cc3cc(C(F)(F)F)cc(C(F)(F)F)c3)[C@@H]2c2ccc(CO)cc2)cc1	1.55	-1.18 (inactive)	-1.51 (inactive)	-2.53 (inactive)	2.27	-0.83 (inactive)	-0.213	0.756	0.58	-0.0772	0.259	-0.212	0.0275	0.434 (inactive)	0.295	0.57	0.196	0.811	0.245	0.709
C=CCOC(=O)[C@@H]1[C@H]2C(=O)O[C@H](c3ccccc3)[C@H](c3ccccc3)N2[C@H](c2ccc(OCCOC(=O)[C@H]3C[C@H]4C(=O)N5CCC[C@H]5C(=O)N4[C@H]3c3ccc(O)cc3)cc2)[C@@]12C(=O)Nc1ccccc12	1.51	-0.0259 (inactive)	-0.766 (inactive)	2.42 (inactive)	1.44	2.52 (inactive)	0.239	0.684	0.695	0.0459	1.04	0.264	0.573	-1.3 (inactive)	0.883	1.18	0.689	1.34	0.921	0.668
CCCC=C(CCC)[C@@H](NC(=O)c1ccc(C(F)(F)F)cc1)c1ccccc1	0.626	0.562 (inactive)	-0.502 (inactive)	1.62 (inactive)	2.03	-0.773 (inactive)	-0.0038	-0.0491	0.417	-0.0565	0.658	0.559	0.622	-3.52 (inactive)	-0.433	0.662	-0.405	0.0071	-0.446	0.0953
CO[C@@H]1COC(=O)[C@H](C)NC(=O)CC=C[C@@H](C)[C@H](NS(=O)(=O)c2ccc(C)cc2)COC(=O)CC=C[C@@H]1C	-0.844	0.79 (inactive)	-0.0181 (inactive)	0.256 (inactive)	-0.382	0.452 (inactive)	-0.207	-0.0396	-0.693	-0.211	-0.876	-0.435	-0.505	-0.373 (inactive)	0.0743	-0.11	0.286	-0.0201	0.0647	-0.204
COc1ccc([Si](C)(C)[C@@H]2[C@@H](CCO)O[C@]3(C(=O)N(Cc4ccccc4)c4ccccc43)[C@H]2C)cc1	1.06	0.566 (inactive)	0.124 (inactive)	1.24 (inactive)	0.955	1.73 (inactive)	-0.228	0.0139	0.167	-0.143	0.183	-0.18	-0.455	-0.535 (inactive)	0.633	0.16	0.187	0.174	0.104	-0.0249
